# Screening results from PubChem BioAssay.
# A selection: hits, their analogues and other compounds. The true share with any hit is near 8%.
# FMDV antiviral: antivirals against foot and mouth disease virus. 1.2% of 410,000 active. Potency, µM (titrated, usually from 57.9 µM), inactives show at the highest dose activity change, negative = inhibition, hits mostly inhibitors. FMDV antiviral cell-based qHTS; calls by dose curve; tested in HEK293T cells; further: read-out not given here; potency means the concentration at half of the fitted maximal effect; on the % scale 0 is the no-effect control and ±100 the full control effect; nearly all actives have a fitted effect of over 45% in size
# Marburg entry inh: blocks Marburg virus binding to or entry into cells | Marburg virus pseudotyped entry inhibition, cell reporter | Potency, µM (highest dose often 37.8 µM), for inactives: top-dose activity change, negative = inhibition, usual class: inhibitors | 1.8% of 300,000 active | AID 540276; calls by dose curve; tested in HEK293 cells; further: potency means the concentration at half of the fitted maximal effect; on the % scale 0 is the no-effect control and ±100 the full control effect
# HCMV antiviral: blocks human cytomegalovirus replication | 4.5% of 410,000 active | HFF cells, HCMV-luciferase reporter, 72 h; active compounds read low | AID 1259415 | activity change, negative = inhibition, % at 57.5 µM; in the data active means activity change below about -60%; inconclusive means no clear call, values can overlap the other calls; inactive means above about -39%; further: on the % scale 0 is the no-effect control and ±100 the full control effect
#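 After 16 h attachment at 37C, HFF cells received test compound and HCMV-luciferase (1 PFU/cell); reporter luminescence read 72 h later, data normalized against buffer-only and known inhibitor Salinomycin.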
# LASV entry inh: inhibitors of Lassa virus binding or cell entry; Lassa virus pseudotype entry inhibition, cell reporter; Potency, µM (top dose mostly 37.9 µM), without a hit: top-dose activity change, negative = inhibition, actives largely listed as inhibitors; 1.2% of 300,000 active; AID 540256; calls by dose curve; tested in HEK293 cells; further: potency means the concentration at half of the fitted maximal effect; on the % scale 0 is the no-effect control and ±100 the full control effect; nearly all actives have a fitted effect of over 50% in size
# SARS PLP yeast: blocks SARS-CoV papain-like protease in a yeast assay; S. cerevisiae expressing SARS-CoV PLpro, growth rescue; Potency, µM (titrated, usually from 32.9 µM), for inactives: top-dose activity, positive = growth rescue, most hits filed as activators; 0.19% of 330,000 active; AID 485353; calls by dose curve; further: potency means the concentration at half of the fitted maximal effect; 0% is about no effect; nearly all actives have a fitted effect of over 55% in size
# HCV inhibitor: HCV inhibition; 3.4% of 340,000 active; Potency, µM (titrated, usually from 41.8 µM), for the others: at the top dose activity change, negative = inhibition, actives largely listed as inhibitors; AID 651820; Huh7.5.1 HCVcc-Cre infection, luciferase reporter, 44 h; active means well fitted inhibition curve with a large enough effect; inconclusive means small, poorly fitted or top-dose-only effect, or another doubt; inactive means no such curve, though single readings can be large or run the other way; further: potency means the concentration at half of the fitted maximal effect; on the % scale 0 is the no-effect control and ±100 the full control effect
#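 Cells (1,000/well) were plated 4 h before compound, then infected with HCVcc-Cre virus (~0.5 moi). After 44 h further culture, infection was read as luciferase luminescence following a 15 min substrate incubation at room temperature.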
# * marks the source's active call; other numbers are inactive results; ? = inconclusive; / = no result shown; ! = a repeat was not active; [ ] = another dose, or the depositor's remark.
SMILES,FMDV antiviral,Marburg entry inh,HCMV antiviral,LASV entry inh,SARS PLP yeast,HCV inhibitor
Nc1ccc(C(=O)OCCCc2nc3cc4ccccc4cc3[nH]2)cc1,22.9%,/,?,/,-0.5%,-16.1%
CCOc1ccc(-n2c(=S)sc3c(=O)n(-c4ccc(F)cc4)c(SCC(=O)O)nc32)cc1,-10.3%,/,23.4,/,-1.0%,5.9%
CCN1C(=O)c2ccccc2Sc2ccc(NC(=O)N3CCN(c4cc(C)ccc4C)CC3)cc21,-24.3%,?,-61.0*,-3.9%[46.1 µM],/,/
CCc1ccccc1-n1c(C)nc2cc(C(=O)NCCc3ccc(Cl)cc3)ccc21,-17.9%,/,-15.7,11.8%[46.1 µM],/,/
C[C@H]1[C@@H](NC(=O)Nc2cc(Cl)cc(Cl)c2)CC[C@@]23CCCN2C(=O)CCC[C@@H]13,/,/,3.9,/,/,/
O=C(NNC(=S)Nc1ccc(Cl)cc1Cl)c1cccnc1,71.8%,/,-64.2*,/,-2.2%,5.6%
CCN1CCc2c(sc(NC(=O)C3COc4ccccc4O3)c2C(N)=O)C1 (stereo not given),24.9%,4.4%,-71.2*,-2.5%,9.9%,/
COc1cccc2c1C(=N)c1c(O)c3c(c(O)c1C2=O)CC(O)(C(C)=O)CC3OC1CC(N)C(O)C(C)O1 (stereo not given),?,0.355µM*,/,0.631µM*,/,?
COc1ccccc1-n1c(N)c(C(=O)NC[C@H]2CCCO2)c2nc3ccccc3nc21,/,-8.0%,/,/,/,/
Cc1cn(CC(=O)NCCCc2ccccc2)c(=O)[nH]c1=O,-15.4%,/,23.7,/,/,2.82µM*
COc1ccc(OC)c(NC(=O)C(Cc2ccccc2)NS(=O)(=O)c2ccc3c(c2)CCC(=O)N3)c1 (stereo not given),-22.1%,-4.6%[46.1 µM],0.8,?,/,/
C=CCc1cc(C)ccc1OCCOCCn1ccnc1,0.0%,-6.3%,-63.2*,?,-3.9%,?
CCCCN(C)CCCNC(=O)c1cn(CC)c2ccc(S(=O)(=O)N3CCc4ccccc4C3)cc2c1=O,-16.9%,5.62µM*,-67.6*!,-13.2%,1.9%,?
COC1CC(OC2CCC3(C)C(CCC4C3CCC3(C)C(C5=CC(=O)OC5)C(OC(C)=O)CC43O)C2)OC(C)C1OC1OC(COC2OC(CO)C(O)C(O)C2O)C(O)C(O)C1O (stereo not given),/,/,/,/,0.8%,/
COc1cc(/C=N/NC(=O)c2cc(-c3ccccc3)nc3ccccc23)ccc1O,1.8%,?,-67.2*,?,-2.4%,-8.6%
Cc1ccccc1Nc1nnc(SCC2CCCCO2)s1 (stereo not given),8.4%,?,35.1,?,-5.6%,0.8%
O=C(COC(=O)c1cccs1)Nc1nc(-c2ccccc2)cs1,31.4%,22.2%,145.8,?,21.0%,34.8%
CN(C)c1cccc(CNC(=O)c2csc([C@H]3C[C@H](O)[C@@H](CO)O3)n2)c1,-7.7%,/,23.2,/,/,/
O=C(Nc1ccc(Br)cn1)c1coc(=O)c(Br)c1,13.1%,15.7%[46.1 µM],10.6,4.2%,-2.0%,3.2%
CC1=CC(C)(C)Nc2ccc(OC(=O)C(C)N3C(=O)c4ccccc4C3=O)cc21 (stereo not given),28.2µM*,?,-73.7*,?,-7.8%,?
CN(C(=O)c1ccccc1)C1c2c(ccc3ccccc23)OCC1CO (stereo not given),-13.0%,/,?,/,-3.2%,-0.3%
CCOc1ccccc1NC(=O)Nc1ccc2nc(N3CCN(C)CC3)cc(C)c2c1,23.2%,/,-105.6*,?,/,/
COc1ccc(CN(CCC(c2ccc3c(c2)OCO3)c2ccccc2OC)C(C)=O)cc1 (stereo not given),?,/,-10.0,?,/,/
C/C(N)=C(/C#N)C(=O)CSc1cc(C)c2cc(C)cc(C)c2n1,4.3%,24.1%[46.1 µM],-7.2,-21.4%,-2.2%,10µM*
CCCCCCCCCCCCCCCC(=O)OC[C@H](COP(=O)([O-])OCC[N+](C)(C)C)OC(C)=O,-1.3%[6.7 µM],/,/,/,/,/
Cc1ccc(NC(=O)c2ccccc2NS(=O)(=O)c2ccc(F)cc2)cc1S(=O)(=O)N1CCCCC1,?,?,-98.3*,?,-0.5%,?
CC(C)C[C@H]1COc2c(Cl)cccc2S(=O)(=O)N1Cc1ccc(Cl)cc1,/,/,/,-13.7%[46.1 µM],/,/
CCCCOc1ccc(C(C)NC(=O)CCS(=O)(=O)Cc2ccccc2F)cc1 (stereo not given),-13.5%,-17.3%,-65.8*,8.1%,27.7%,-2.3%
CCOC(=O)CNC(=O)c1cc(-c2ccccn2)nc2c(C)c(Cl)ccc12,-15.6%,5.01µM*,?,-16.5%,-0.6%,-10.5%
N#C/C(=C/c1ccc(N2CCCCCC2)o1)c1ccc(F)cc1,-17.0%,10µM*,/,?,/,?
